# Compound activity as filed in PubChem BioAssay.
# HTT aggregate – qHTS Multiplex Assay to Identify Dual Action Probes in a Cell Model of Huntington: Aggregate Formation (GFP); PC12 HttQ103-GFP aggregates, Acumen cytometry, 40 h; Potency, µM (series often up to 46.1 µM), without a hit: at the highest dose activity change, negative = inhibition, most hits filed as inhibitors; actives 1.1% (n = 220,000); note: % is set by controls: 0 for no effect and ±100 for the full control effect; nearly all actives have a fitted effect of over 60% in size
#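 Aggregate formation scored by laser-scanning cytometer (488 excitation, 500–530 emission) in lysed PC12 cells expressing Q103-GFP after 100 nM tebufenozide induction; library tested in dose series, with ATPLite reagent added in the multiplex.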
# ALDH1A1 inh – qHTS Assay for Inhibitors of Aldehyde Dehydrogenase 1 (ALDH1A1) | Purified ALDH1A1, NADH fluorescence, propionaldehyde substrate | Aldehyde dehydrogenase 1A1 (Homo sapiens), P00352 | Potency, µM (series often up to 75.3 µM), without a hit: at the top dose activity, negative = inhibition, hits mostly inhibitors | AID 1030, 2008 | actives 7.3% (n = 220,000); active = well fitted inhibition curve with a large enough effect, not every such curve was filed as active; inconclusive = small, poorly fitted or top-dose-only effect, or another doubt; inactive = no such curve, though single readings can be large or run the other way;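 note: plate controls were no enzyme wells and a reference inhibitor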
# Target sequence (P00352 whole entry, looked up): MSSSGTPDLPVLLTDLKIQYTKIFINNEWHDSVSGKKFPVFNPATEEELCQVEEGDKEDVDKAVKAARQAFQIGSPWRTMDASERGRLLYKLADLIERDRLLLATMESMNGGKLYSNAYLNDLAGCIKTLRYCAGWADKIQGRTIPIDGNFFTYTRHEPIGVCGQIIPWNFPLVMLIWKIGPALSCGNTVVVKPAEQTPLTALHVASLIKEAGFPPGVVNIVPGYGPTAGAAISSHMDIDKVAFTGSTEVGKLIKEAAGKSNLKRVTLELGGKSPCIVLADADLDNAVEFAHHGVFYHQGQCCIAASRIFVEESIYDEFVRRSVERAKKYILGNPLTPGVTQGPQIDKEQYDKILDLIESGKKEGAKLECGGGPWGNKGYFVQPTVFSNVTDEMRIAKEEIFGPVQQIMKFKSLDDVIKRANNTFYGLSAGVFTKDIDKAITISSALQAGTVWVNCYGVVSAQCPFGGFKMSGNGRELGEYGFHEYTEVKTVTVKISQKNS
# HPGD inh – qHTS Assay for Inhibitors of HPGD (15-Hydroxyprostaglandin Dehydrogenase); 15-hydroxyprostaglandin dehydrogenase [NAD(+)] (Homo sapiens), P15428; actives 4.3% (n = 150,000); AID 894, 2007; purified HPGD, NADH fluorescence kinetic, PGE2 substrate; Potency, µM, inactives show at the top dose activity change, negative = inhibition, usual class: inhibitors; active = well fitted inhibition curve with a large enough effect, not every such curve was filed as active; inconclusive = small, poorly fitted or top-dose-only effect, or another doubt; inactive = no such curve, though single readings can be large or run the other way; note: % is set by controls: 0 for no effect and ±100 for the full control effect
# Target sequence (P15428 whole entry, looked up): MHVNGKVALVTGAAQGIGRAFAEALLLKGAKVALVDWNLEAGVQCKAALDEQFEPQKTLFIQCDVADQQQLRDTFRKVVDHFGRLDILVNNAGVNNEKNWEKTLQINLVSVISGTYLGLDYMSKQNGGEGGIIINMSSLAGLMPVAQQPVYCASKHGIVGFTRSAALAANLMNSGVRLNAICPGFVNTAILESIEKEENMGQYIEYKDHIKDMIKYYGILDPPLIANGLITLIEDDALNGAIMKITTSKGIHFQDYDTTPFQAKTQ
#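 20 nM HPGD preincubated 15 min at room temperature with compound in 50 mM Tris-HCl pH 8, 0.01% Tween 20. Started with 1 mM NAD+ and 30 uM prostaglandin E2; NADH fluorescence (360/450 nm) read 5 times over 30-s intervals, last minus first.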
# HTT ATP protect – qHTS Multiplex Assay to Identify Dual Action Probes in a Cell Model of Huntington: Cytoprotection (ATP); PC12 HTT-Q103 induced, cytoprotection, ATP luminescence, 40 h; Potency, µM (doses to about 56.4 µM), without a hit: cytoprotection (ATP increase), most hits filed as activators; actives 0.14% (n = 230,000); note: % of control where 0% means no effect; nearly all actives have a fitted effect of over 45% in size
#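 ATP quantification (ATPlite) reports survival of PC12 cells in which tebufenozide, 100 nM final, switches on Htt exon 1 with 103 glutamines linked to GFP; compounds are titrated.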
# Lamin A splicing – qHTS Assay for Modulators of Lamin A Splicing; actives 0.01% (n = 200,000); HeLa LMNA splicing GFP/RFP minigene ratio, 48 h; Potency, µM (series often up to 46.1 µM), inactives show top-dose ratio change, negative = inhibition, usual class: inhibitors; AID 1487, 2009; active = well fitted inhibition curve with a large enough effect in the signal ratio, with a control signal flat, not every such curve was filed as active; inconclusive = small, poorly fitted or top-dose-only effect, or effect the other way, or a change in a side signal; the % refers to the signal ratio; note: % is set by controls: 0 for no effect and ±100 for the full control effect
#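 S3 HeLa cells stably expressing lamin A-EGFP splicing minigene plus DsRed2, 600 cells/well, 48 h compound exposure at 37C. Laser-scanning cytometry; analysed as GFP (500-530 nm)/RFP (575-640 nm) total intensity ratio; 0.5% DMSO vehicle.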
# * hit, by the source's call; ? = inconclusive; · = no result shown; [ ] = another dose, or the depositor's remark. Most compounds without a hit are left out; they make up all but 8.8% or so of the library. Unless noted, calls come from the whole dose curve; as a rule, active = well fitted curve in the direction sought with a large enough effect; inconclusive = small, poorly fitted or top-dose-only effect, or another doubt; inactive = no such curve, though single readings can be large; an effect the other way counts as inactive or inconclusive. Potency is the fitted concentration of half-maximal effect.
SMILES,HTT aggregate,ALDH1A1 inh,HPGD inh,HTT ATP protect,Lamin A splicing
Cc1cc(C(F)(F)F)nn1CC(=O)NNC(=S)Nc1ccc(Cl)cc1,18.6%,?,-2.4%,12.8%,5.8%
COc1cccc(-c2noc(C3CCCN(C(=O)Cc4ccccc4)C3)n2)c1 (configuration not stated),-7.1%,12.6µM*,-0.7%,1.3%,-12.0%
CCCN(CC(=O)Nc1ccc(C(C)=O)cc1)CC(=O)Nc1ccccc1C,-9.6%,14.1µM*,·,9.9%[10 µM],-4.7%[46 µM]
Cc1ccccc1C1CC(=O)Oc2cc(C)c(Cl)c(C)c21 (configuration not stated),·,3.6%,-0.8%,7.8%,·
Cc1ccc(CNC(=O)c2ccc3c(=O)[nH]c4c(C(=O)NCC5CCCO5)sc(=S)n4c3c2)cc1 (configuration not stated),5.1%,?,·,-18.1%,·
COc1ccc(NC(=S)N(CCc2nc3cc(C)c(C)cc3[nH]2)Cc2cccnc2)cc1,19.5%,12.6µM*,-13.8%,?,3.2%
Fc1ccc(COc2ccccc2C(=S)N2CCCC2)cc1,20.0%,7.94µM*,8.91µM*,·,?
Cc1cc(C(=S)N2CCOCC2)c(C)n1-c1ccc(F)cc1,·,2.82µM*,·,·,·
O=C(c1ccccc1)N1CCN(C(=O)c2ccc3c(c2)OCCO3)CC1,-4.3%,?,·,9.1%[10 µM],-16.7%[46 µM]
CC(=O)Nc1ccc(NC(=O)C2CC(=O)N(Cc3ccccc3)C2)cc1 (configuration not stated),-15.3%,3.55µM*,·,-11.3%,6.0%[46 µM]
COC(=O)C1=C(C(C)=O)C(c2ccc(C(=O)OC)cc2)n2nnnc2N1 (configuration not stated),-3.1%[9.22 µM],-12.0%,-10.9%,8.3%,-11.3%
O=C(c1ccc2nc(N3CCCCC3)sc2c1)N1CCN(c2ccccn2)CC1,-15.2%,28.2µM*,?,-0.4%,-2.9%
O=C(COc1cccc2c1CCN(Cc1ccccc1)C2=O)NCc1ccco1,-3.5%,20µM*,-17.4%,-27.2%[10 µM],-0.8%
COc1cc(C(=O)c2ccccc2)c([N+](=O)[O-])cc1OC,2.0%[9.22 µM],·,·,7.2%[10 µM],·
C=CCn1c(CNc2ccc(C)cc2)nnc1SCC(=O)N/N=C/c1ccc(O)cc1,-8.1%,25.1µM*,-15.3%,-13.7%,-3.5%
Cc1cc([N+](=O)[O-])ccc1NC(=S)NC(=O)Cc1ccccc1,21.0%,?,17.8µM*,-6.1%,23.0%
CC(C)(C)c1ccc(S(=O)(=O)/C=C/C#N)cc1,·,0.112µM*,10µM*,·,?
COc1ccc(-c2coc3ccc(O[C@@H]4O[C@@H](COC(C)=O)[C@@H](OC(C)=O)[C@@H](OC(C)=O)[C@H]4OC(C)=O)cc3c2=O)cc1,·,·,·,-38.4%,·
N/C(=N/O)c1ccccc1N1CCC(Cc2ccccc2)CC1,?,-6.3%,·,-32.5%,·
NC(=O)c1sc2nc3c(c(-c4ccco4)c2c1N)CCC3,4.47µM*,-11.6%,-22.7%,?,3.4%
O=C(c1cccc(F)c1)N1CCC2(CCCN(Cc3nccs3)C2)CC1,·,1.3%,-5.2%,?,·
CC(C)C[C@H](NC(=O)[C@@H](Cc1c[nH]c2ccccc12)NC(=O)[C@@H](Cc1ccc(O)cc1)NC(=O)[C@@H](CO)NC(=O)[C@@H](Cc1c[nH]c2ccccc12)NC(=O)C(Cc1cnc[nH]1)NC(=O)C1CCC(=O)N1)C(=O)N[C@@H](CCCN=C(N)N)C(=O)N1CCC[C@@H]1C(=O)NCC(N)=O (some centres not stated),2.7%,·,·,-6.8%,·
CCCc1c(C(=O)NNc2ccccc2OC)cnn1-c1ccccc1,3.5%[9.22 µM],7.94µM*,·,-15.3%[10 µM],·
C[C@H]1[C@H](C)CC[C@@]2(C(=O)O)CC[C@]3(C)C(=CC[C@H]4[C@@]5(C)C[C@@H](O)[C@H](O)[C@@](C)(CO)[C@@H]5CC[C@@]43C)[C@@H]12,·,·,·,15.7%,·
CC(C)(C)c1ccc(Cn2nnc3c(=O)[nH]c(C4CCN(C(=O)Cc5cccs5)CC4)nc32)cc1,12.6µM*,9.2%,-18.9%,-25.1%,?
SMILES,HTT aggregate,ALDH1A1 inh,HPGD inh,HTT ATP protect,Lamin A splicing
CC(=O)c1ccc(N2CCN(C(=O)c3ccco3)CC2)c(F)c1,?,3.55µM*,15.8µM*,30.5%,8.0%
COc1ccc(S(=O)(=O)N(CCO)c2ccccc2CN(C)CC=Cc2ccc(Cl)cc2)cc1,·,1.3%,-14.5%,-210.1%,·
C#Cc1ccc([C@H]2C=C(C(=O)N3CCOCC3)O[C@@H](OCc3ccc(CO)cc3)C2)cc1,14.2%[9.22 µM],-14.1%,·,7.8%[10 µM],·
COCCn1c(=O)c(-c2ccccc2)nc2cnc(N(C)C)nc21,·,?,·,-58.7%,-7.8%
Cc1cccc2cc(-c3ccccc3)c(-c3ccccc3)c[n+]12,17.8µM*,?,-8.3%,·,?
CC(C)N(C(=S)Nc1cccnc1)c1ccccc1,-12.4%[9.22 µM],·,·,16.5%[10 µM],·
COc1cccc(/C=N/Nc2snc(SC)c2C#N)c1O,11.2µM*,-11.0%,-4.4%,·,?
CN1CCN(C(=O)c2ccc(N3CCCC3=O)cc2)CC1,-1.0%,7.4%,12.6µM*,1.8%,0.4%
COC(=O)[C@H](COC(C)(C)C)NC(=O)O[C@H]1C(=O)c2ccc(OC)cc2O[C@@H]1c1ccc2c(c1)OCO2,·,6.0%,-9.6%,-20.9%,·
COc1cc(NS(=O)(=O)c2ccc(C)cc2)c2ncccc2c1,-27.4%,0.3%,?,-11.2%[10 µM],?
COc1ccc(Cc2nnc(-c3ccccc3)o2)cc1,-2.2%,3.5%,·,6.8%,·
C=CC(N)CCC(=O)O (configuration not stated),2.4%,-3.6%,-8.5%,-14.0%,-3.5%
CN(C)C(=O)c1ccc(-c2cncnc2NCCN2CCOCC2)cc1,·,-5.8%,-13.1%,-0.5%,3.9%
CCOC(=O)CSC1=C(C#N)C(c2ccc(OC)cc2)C2=C(CC(C)(C)CC2=O)N1 (configuration not stated),19.4%,?,?,12.0%,?
O=C(CSc1nnnn1C1CCCCC1)NCCc1ccccc1,10.8%,10µM*,-13.0%,4.6%,?
COCCN1C(=O)N[C@@H](c2cccc(F)c2)C(C(C)=O)=C1C,·,2.1%[13.5 µM],-3.0%,24.8%[10 µM],9.8%[9.22 µM]
Cc1ccccc1NC(=O)C(=Cc1ccc(C(=O)O)cc1)C(=O)Nc1ccccc1C,6.31µM*,5.9%,·,40.2%[10 µM],?
Cn1cc([N+](=O)[O-])c(C(=O)NCc2ccccc2)n1,-1.9%[9.22 µM],·,·,-3.3%[10 µM],·
COc1ccc(NCC(=O)n2c(C)c(C)c3ccccc32)cc1OC,-1.9%[9.22 µM],7.08µM*,·,6.4%[10 µM],·
O=C1/C(=C/c2ccco2)SC(=S)N1CC1CCCO1 (configuration not stated),-8.0%[9.22 µM],·,·,11.6%[10 µM],·
COc1nc(NCCO)nc(Nc2ccc([N+](=O)[O-])cc2)n1,-5.4%,?,20µM*,9.5%[10 µM],-11.5%
O=C(O)CC12C[C@H]3C[C@@H](C1)CC(n1ncc(N4CCN(c5ccccc5)CC4)c(Cl)c1=O)(C3)C2,0.3%,7.94µM*,-13.8%,-5.5%[10 µM],-7.6%
O=[N+]([O-])c1ccc(-n2nnnc2CN2CCOCC2)cc1,·,6.7%,·,·,?
CCOC(=O)C1CCCN(C(=O)c2ccc(CNc3c(N4CCC(C)CC4)c(=O)c3=O)cc2)C1 (configuration not stated),1.9%,?,10µM*,-7.1%,-8.9%
